# Measurements from PubChem BioAssay (NCI).
# Values joined by “and” are separate entries in the source; they are usually repeats but may differ in a detail not shown here. Equal values may be shown once. This is part of a sample that, as a whole, favours compounds with a hit. Of some 79,000 tested, about 15% had one in any assay. Active and inactive are the calls of the source. Cut-off read from the data, not from the text of the source: active = growth inhibition above about 70%; inactive = the rest.
# Experiment: NCI Yeast Anticancer Drug Screen. Data for the sgs1 mgt1 strain (AID 161);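 note: 0% = growth of cultures given vehicle only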
# Settings: S. cerevisiae sgs1 mgt1 strain, at 50.0 µM, active compounds read high
# Procedure, shortened: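 Genetically altered yeast, compound exposure, growth inhibition relative to vehicle.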
row,Structure (SMILES),growth inhibition
1,O=C1NC(=O)C(c2ccsc2)C(=O)N1,-30.4% (inactive)
2,[NH-]C(CO)C(=O)O.[NH-]C(CO)C(=O)O.[Pd+2] (stereo not given),-6.15% (inactive)
3,CCc1ccc(OP(=O)(Oc2cc(C)cc(C)c2)Oc2cc(C)cc(C)c2)cc1,-16.1% (inactive)
4,Cc1cccc(C)c1OCC1=NCCN1,0.1% (inactive)
5,ClCCN(CCCl)c1ccc(CCN2CCOCC2)cc1,19.5% (inactive)
6,Cn1c(O)c(C=N)c(=O)n(C)c1=O,-2.6% (inactive)
7,CC(C(O)c1cccnc1)[N+](=O)[O-] (stereo not given),-23.6% (inactive)
8,CN1CCC2=C(c3ccccc3)c3ccccc3C2C1 (stereo not given),13.4% (inactive)
9,Cc1nn[n-]n1.N.N.N.N.N.[Cl-].[Co+3],22.1% (inactive)
10,C/C(=C\COc1ccc2ccc(=O)oc2c1)C1=CC(=O)C(C)(C)O1,18.9% (inactive)
11,CN(Cc1cnc2nc(N)nc(N)c2n1)c1ccc(C(=O)NC(CCC(=O)NC(CC(P(=O)(O)O)P(=O)(O)O)C(=O)O)C(=O)O)cc1 (stereo not given),-8.05% (inactive)
12,Cc1ccc(N)c(N)c1,9.3% (inactive) and -3.35% (inactive)
13,COc1ccc2ccc3oc([N+](=O)[O-])cc3c2c1,-23.9% (inactive)
14,NCCN.NCCN.[Cl-].[O]=[Re]=[O],6.4% (inactive)
15,CC(=O)O,7.5% (inactive)
16,CCCC1(CCS)C(=O)NC(=O)NC1=O,-13.3% (inactive)
17,Cc1cc(N(CCCl)CCCl)ccc1C=N/C(C#N)=C(\N)C#N,-4.8% (inactive)
18,O=C1CCP(c2ccccc2)(c2ccccc2)(c2ccccc2)O1,23.1% (inactive)
19,CO[C@H]1Nc2c(ccc(C)c2O)C(=O)N2C=C(/C=C/C(N)=O)C[C@@H]12,90% (active)
20,CC12CCC3C(=CC=C4CC(O)CCC43C)C1CCC2=O (stereo not given),18.6% (inactive) and 10.6% (inactive)

row,Structure (SMILES),growth inhibition
1,Fc1ccc(C2(N3CCC4(CC3)OCCO4)CCCCC2)cc1,14.1% (inactive)
2,CC1CCCN(C(c2ccccc2)C(O)c2ccccc2)C1 (stereo not given),13.2% (inactive)
3,COc1cc[c]([Pb]([c]2ccc(Cl)cc2)([c]2ccc(Cl)cc2)[c]2ccc(OC)cc2)cc1,-1.1% (inactive)
4,CCN(CCCl)c1cccc(NC(=O)c2ccc(C(=O)Nc3cccc(CN(C)C)c3)cc2)c1,20.5% (inactive)
5,N.N.N.N.[Co+3].[O-][Cl+3]([O-])([O-])[O-].[OH3+].[OH3+],-22.3% (inactive)
6,N#C[C@H](OC1OC(COC2OC(CO)C(O)C(O)C2O)C(O)C(O)C1O)c1ccccc1 (stereo not given in full),-20.6% (inactive)
7,CN1c2ccccc2NP1(=S)c1ccccc1 (stereo not given),95.2% (active)
8,C[n+]1ccccc1-c1ccc[n+](CCCC[n+]2cccc(-c3cccc[n+]3C)c2)c1,-7.5% (inactive)
9,O=P(O)(OCCc1ccccc1)Oc1ccccc1O,-20.7% (inactive)
10,COc1cc([C@@H]2c3cc(O)c(OC)cc3C[C@H]3C(=O)OC[C@@H]23)ccc1O,26.2% (inactive)
11,c1ccc2c(c1)ccc1[s+]cccc12,35.7% (inactive)
12,CC1CC2CCC1(CO)CN2 (stereo not given),0.1% (inactive)
13,CN(C)c1c2c(=O)n(C)c(=O)n(C)c2nc2cccc[n+]12,-5.2% (inactive)
14,CC(C)N(C#N)C(C)C,1.85% (inactive)
15,C1CC[N-]CC1.CC(=N\O)/C(C)=N/O.CC(=N\O)/C(C)=N/O.C[CH-]C(C)O.[Co+2],36.3% (inactive)
16,OC1(CN2CCCCC2)N=C(c2ccccc2)c2ccsc2-n2cccc21 (stereo not given),-25.2% (inactive)
17,NCCN.NCCN.O=C([O-])CCl.O=C([O-])CCl.[Co+3].[O-][Cl+3]([O-])([O-])[O-],-43.2% (inactive)
18,CN(C)P(=S)(N(C)C)N1CCOCC1,6.55% (inactive)
19,CC(=N\O)/C(C)=N/O.CC(=N\O)/C(C)=N/O.[Ni],-7.35% (inactive)
20,COP(=O)(O)NC(C)=O,8.85% (inactive)
